# Laboratory results from PubChem BioAssay (NCI).
# Compounds without any hit were thinned out: in the full panel of roughly 83,000, 20% have a hit.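 Step 1: grow cells in 96-well plates. Step 2: add test compound at a single concentration. Step 3: incubate 48 h. Step 4: record percent growth.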 Values without a mark were called inactive. Active and inactive are the calls of the source. Rule for the calls: active = growth percent below 10; inactive = the rest.
# Columns and labels:
# Assay in all cases: NCI-60 one-dose screen, 48 h (100 = growth as untreated, 0 = no growth, -100 = all killed)
# [1] = tested on: SR leukemia; conditions: 10 µM unless noted
# [2] = tested on: OVCAR-5 ovarian; conditions: 10 µM unless noted
# [3] = tested on: OVCAR-4 ovarian; conditions: 10 µM unless noted
# [4] = tested on: SK-OV-3 ovarian; conditions: 10 µM
# [5] = tested on: IGROV1 ovarian; conditions: 10 µM unless noted
# [6] = tested on: OVCAR-3 ovarian; conditions: 10 µM unless noted
# [7] = tested on: HS 578T breast; conditions: 10 µM unless noted
# [8] = tested on: NCI/ADR-RES ovarian; conditions: 10 µM unless noted
# [9] = tested on: BT-549 breast; conditions: 10 µM unless noted
# [10] = tested on: MDA-MB-435 melanoma; conditions: 10 µM unless noted
# [11] = tested on: SW-620 colon; conditions: 10 µM unless noted
# [12] = tested on: MCF7 breast; conditions: 10 µM unless noted
# [13] = tested on: HCT-116 colon; conditions: 10 µM unless noted
# [14] = tested on: HCC-2998 colon; conditions: 10 µM unless noted
# [15] = tested on: KM12 colon; conditions: 10 µM unless noted
# [16] = tested on: T-47D breast; conditions: 10 µM
# [17] = tested on: OVCAR-8 ovarian; conditions: 10 µM unless noted
Structure (SMILES),growth [1],growth [2],growth [3],growth [4],growth [5],growth [6],growth [7],growth [8],growth [9],growth [10],growth [11],growth [12],growth [13],growth [14],growth [15],growth [16],growth [17]
Cn1c2ccccc2c2nn(Cc3ccccc3)c(=O)nc21,97.7%,92.8%,111%,105%,120%,107%,106%,109%,110%,112%,99.3%,95.1%,109%,114%,104%,,
COC(=O)c1cc(-c2ccc(C)cc2)n(C(=O)CSc2nc3sc(C(N)=O)c(C)c3c(=O)n2Cc2ccccc2)n1,86.9%,110%,100%,96.8%,,106%,107%,,96.1%,104%,105%,90.2%,92%,108%,100%,95.1%,
O=c1c2c(=NCCN3CCCC3)cc3c(=O)n(CCCN4CCOCC4)c(=O)c4c(-c5ccc(CN6CCCC6)cc5)cc(c(O)n1CCCN1CCOCC1)c2c4-3,3.49% (active),-34.6% (active),-50.7% (active),,-25.4% (active),-22.5% (active),-26.3% (active),-0.981% (active),-50.9% (active),,-45.2% (active),-34.8% (active),-23.8% (active),-63.7% (active),-47.7% (active),,-10.7% (active)
c1ccc2cc(-c3n(Cc4ccc5ccccc5n4)c4ccccc4[n+]3Cc3ccc4ccccc4n3)ccc2c1,-24.5% (active),8.83% (active),4.26% (active),,-51% (active),-18.9% (active),-9.29% (active),58.6%,-5.25% (active),-35.6% (active),-9.76% (active),-10.4% (active),2.75% (active),-52.7% (active),-80.8% (active),,-0.932% (active)
c1ccc(-c2n(Cc3ccc4ccccc4n3)c3ccccc3[n+]2Cc2ccc3ccccc3n2)cc1,-19.1% (active),12.8%,7.64% (active),,-34.3% (active),0.883% (active),2.04% (active),73.4%,-0.501% (active),-12.7% (active),2.87% (active),1.36% (active),5.91% (active),-3.47% (active),-61.2% (active),,7.66% (active)
COc1cc2oc(-c3ccc(O)cc3)cc(=O)c2c(O)c1I,79.3%,104%,,,114%,117%,103%,98%,96.2%,101%,109%,79%,104%,105%,96.5%,93.1%,96.3%
O=C(NC1CC1)c1cc2n(n1)CC(c1ccccc1)N2 (stereo not given),104%,95.9%,104%,,100%,112%,83.8%,104%,99.7%,99.4%,95.4%,85.9%,102%,101%,102%,,105%
Cc1cc(NS(=O)(=O)c2ccc(NC(=O)COc3ccc(-c4cc5ccccc5[nH]4)cc3)cc2)no1,-5.32% (active),52.3%,,13.7%,35.3%,-0.541% (active),16.6%,,11.9%,-11.9% (active),15.9%,1.1% (active),2.8% (active),-1.25% (active),10.3%,-19.8% (active),32.3%
Cc1ccc(C(=O)O[C@H](C(=O)O)[C@H](OC(=O)c2ccc(C)cc2)C(=O)O)cc1,87.5%,,,,,,,,,,,,,,,93.6%,
COc1cc(-c2nc(SC(C)C)nc(Nc3ccccc3C)c2C#N)cc(OC)c1OC,110%,99.1%,110%,,104%,121%,104%,109%,109%,106%,104%,101%,114%,106%,104%,,103%
